Measured values taken from PMC4336329 (PLoS ONE, 2015).
The campaign covered roughly 310,000 compounds. About 14,000 (4.5%) showed an effect of 50% or more. The effect is printed as a negative number. The entries come from a sample that favours strong results as a whole.

target: human ether-à-go-go-related gene (hERG) potassium channel (human, UniProt Q12809); assay: primary screen, population patch clamp on CHO cells stably expressing hERG; higher = less effect of the substance
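Note: peak tail current of the secondary pulse compared with the same well before compound.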

Chain of human ether-à-go-go-related gene (hERG) potassium channel (Q12809 whole entry, looked up): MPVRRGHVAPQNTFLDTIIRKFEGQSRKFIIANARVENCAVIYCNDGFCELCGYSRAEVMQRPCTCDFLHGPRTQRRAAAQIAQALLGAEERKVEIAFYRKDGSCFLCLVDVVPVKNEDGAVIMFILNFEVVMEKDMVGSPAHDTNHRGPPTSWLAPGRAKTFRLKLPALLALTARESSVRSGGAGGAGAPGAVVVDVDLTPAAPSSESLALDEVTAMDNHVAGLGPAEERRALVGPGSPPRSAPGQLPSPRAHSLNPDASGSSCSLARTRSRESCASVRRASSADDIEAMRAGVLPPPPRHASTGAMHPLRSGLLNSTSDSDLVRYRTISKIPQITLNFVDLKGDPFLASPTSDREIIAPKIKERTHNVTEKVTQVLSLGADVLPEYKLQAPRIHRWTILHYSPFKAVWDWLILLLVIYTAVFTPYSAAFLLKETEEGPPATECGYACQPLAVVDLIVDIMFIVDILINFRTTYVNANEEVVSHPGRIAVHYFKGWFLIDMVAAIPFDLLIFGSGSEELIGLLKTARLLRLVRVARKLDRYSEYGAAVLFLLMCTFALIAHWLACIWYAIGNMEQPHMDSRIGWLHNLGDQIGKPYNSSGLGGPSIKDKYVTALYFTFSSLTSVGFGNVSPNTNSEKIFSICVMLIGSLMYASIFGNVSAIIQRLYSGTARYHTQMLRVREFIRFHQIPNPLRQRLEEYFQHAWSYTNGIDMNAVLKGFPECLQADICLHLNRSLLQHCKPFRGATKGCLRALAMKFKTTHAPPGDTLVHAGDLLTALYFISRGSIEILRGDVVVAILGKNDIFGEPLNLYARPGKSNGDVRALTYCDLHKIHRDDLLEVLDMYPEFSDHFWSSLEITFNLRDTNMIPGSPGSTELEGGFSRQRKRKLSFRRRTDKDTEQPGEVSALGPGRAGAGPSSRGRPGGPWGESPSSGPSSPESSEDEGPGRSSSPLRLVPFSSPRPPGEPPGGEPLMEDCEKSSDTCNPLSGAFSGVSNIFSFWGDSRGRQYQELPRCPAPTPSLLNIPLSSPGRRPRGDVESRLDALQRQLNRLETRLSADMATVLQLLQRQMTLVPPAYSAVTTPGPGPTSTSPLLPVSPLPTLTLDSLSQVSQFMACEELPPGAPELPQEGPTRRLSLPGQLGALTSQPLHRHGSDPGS

SMILES | hERG current change (%, negative = inhibition) at 10uM [%]
Cc1cc(N2CCN(C)CC2)nc2ccc(NC(=S)N3CCCCCC3)cc12 | -67.2
Cc1cccc(C(=O)NC(=S)NNC(=O)Cc2ccccc2)c1 | 3.66
Cc1cc(C)cc(NC(=S)NC2CC3CCCC(C2)N3Cc2cccs2)c1 (stereo not shown) | -52.9
CCCCCCCSc1nnc(-c2ccccc2N)c(=O)[nH]1 | 6.86
CC(=O)Nc1nc(-c2cccc3ccccc23)cs1 | -9.32
COc1ccccc1OCc1ccc(C(=O)Nc2ccccc2)cc1 | 11.1
Cc1ccc(-c2nnc3c4ccccc4c(C)nn23)cc1S(=O)(=O)N1CCN(CCO)CC1 | -32.9
CC12COC3(C(=O)Nc4ccc([N+](=O)[O-])cc4)CC1CCC32C (stereo not shown) | -32.1
Cc1ccc(-c2noc(C3CCCN(C(=O)c4ccccc4)C3)n2)o1 (stereo not shown) | -13.1
CCn1c(NC(=O)C2CCCCC2)nc2ccccc21 | 8.36
Cc1ccc(S(=O)(=O)Oc2ccc(C(c3c(C)[nH][nH]c3=O)c3c(C)[nH][nH]c3=O)cc2)cc1 | -1.83
CN(C)CCCNc1ncnc2sc(-c3ccccc3)cc12.O=C(O)C(=O)O | -60.2
Nc1c(-c2ccccc2)cnn1-c1cccc(C(F)(F)F)c1 | 1.64
CCc1nnc(NC(=O)C2CC(=O)N(c3ccc4c(c3)OCCO4)C2)s1 (stereo not shown) | 4.32
COCCn1c(C)cc(C(=O)COc2ccc(N(C)S(=O)(=O)c3ccc(C)cc3)cc2)c1C | -19.9
COc1cc(C(=O)OCCCN(C)C)cc(OC)c1OC.Cl | 4.69
Cc1nc2c(C)cccc2c2c1COC2 | 7.98
C/C(=C\C(=O)OCC(=O)NCc1ccccc1)C(=O)OCC(=O)NCc1ccccc1 | 18.8
Cc1ccc(CNC(=O)c2ccc(Br)o2)cc1 | -18
CN1C(=O)c2ccc(NC(=O)c3c(F)c(F)c(F)c(F)c3F)cc2C1=O | 18.3
Cc1ccc(NC(=O)Nc2nnc(Cc3ccc(F)cc3)s2)cc1 | 14
COc1ccc(-c2cc(C(=O)N3CC(C)CC(C)C3)c3ccccc3n2)cc1 (stereo not shown) | 5.7
O=C(COC(=O)c1c[nH]c(=O)[nH]c1=O)NCc1ccccc1 | -12.2
CCC(CC)NCc1ccc2c(c1)c1ccccc1n2CC.O=C(O)C(=O)O | -28.5

SMILES | hERG current change (%, negative = inhibition) at 10uM [%]
Cn1ncc([N+](=O)[O-])c1C(=O)Nc1ccn(Cc2ccccc2F)n1 | -9.33
NNC(=O)CN1C(CN2CCOCC2)=Nc2ccc(Br)cc2C1c1ccccc1 (stereo not shown) | -48.9
CCOC(=O)C1=C(COC(=O)c2ncc(Cl)c(Cl)c2Cl)NC(=O)NC1C (stereo not shown) | -60.6
CCCN(Cc1nnc(-c2ccccc2Cl)o1)C(=O)COc1ccc(Cl)cc1 | -60.5
COc1ccc2c(c1OC)C(=O)N(c1ccc(O)cc1)C2=O | 13.4
Cc1ccc(OCC(=O)N2CCC(C)CC2)c([N+](=O)[O-])n1 | -7.74
COc1ccc(N2CC(C(=O)NC3CC(C)(C)NC(C)(C)C3)CC2=O)cc1 (stereo not shown) | -2.68
O=[N+]([O-])c1ccc(N2CCN(Cc3ccncc3)CC2)cc1 | -64.8
CCn1c(COc2cccc(OC)c2)nnc1SCC(=O)Nc1cccc(OC)c1 | -41.1
O=[N+]([O-])c1ccccc1OCCCCN1CCCCC1 | -32.2
O=C(c1ccco1)N1CCN(C(=O)c2ccc(COc3ccc4c(c3)CCC4)o2)CC1 | -69
C=CC[N+]1(C)CC[C@]23c4c5ccc(O)c4O[C@H]2C(=O)CC[C@@]3(O)[C@H]1C5.[I-] (stereo partly shown) | 17.8
O=C(O)c1cccc(Nc2c3ccccc3nc3ccccc23)c1 | 19.7
CN(C)CCNC(=O)c1cc2c(s1)-c1ccc(Cl)cc1SC2 | -81.1
O=C(Nc1ccc(CN2CCOCC2)cc1)c1ccc(-c2cccc([N+](=O)[O-])c2)o1 | -48.3
C1=CCC(CN2CCNCC2)CC1.O=C(O)C(F)(F)F (stereo not shown) | 9.96
Brc1ccc(-c2ccccc2)cc1 | 0.132
C=CCc1ccccc1OCC(O)CN1CCN(CCO)CC1.Cl (stereo not shown) | 11.3
CC(C)c1ccc[n+](-c2nc([O-])sc2C=O)c1 | 14.7
CCSc1nnc(NC(=O)CSc2nc3c(c(=O)n2CC)SC(C)C3)s1 (stereo not shown) | 6.95
COC(=O)c1cccc(NCN2C(=O)c3ccccc3C2=O)c1 | 1.11
CC(=O)Nc1ccc(Oc2cc(C#N)c(C#N)cc2N2CCOCC2)cc1 | -16.9
CCc1cc[n+](C2=C([O-])c3ccccc3C(=O)/C2=N\S(=O)(=O)c2cccs2)cc1 | -11.6
Fc1ccc2nc(N3CCCCC3)sc2c1 | 5.89

SMILES | hERG current change (%, negative = inhibition) at 10uM [%]
Cc1ccc(C)c(OCCC(=O)NCCc2ccc(Cl)cc2)c1 | 21.6
C=CCNC(=O)c1ccc(N(Cc2ccc(Cl)cc2)S(C)(=O)=O)cc1 | -33.5
COc1ccc(N2CCN(C(c3cc(OC)ccc3OC)c3nnnn3CC3CCCO3)CC2)cc1.Cl (stereo not shown) | -9.64
O=c1c2c3c(sc2n(CCN2CCCC2)c(=O)n1Cc1ccco1)CCCCC3 | -68.6
NS(=O)(=O)c1ccc(CCNc2nc(CN3CCOCC3)nc3sc4c(c23)CCC4)cc1 | -31.2
COc1cc(/C=N/n2cnnc2)ccc1OS(=O)(=O)c1ccccc1[N+](=O)[O-] | -51
Cc1[nH]c2ccccc2c1CN1CCc2ccccc2C1 | -12.9
N/C(=N\OC(=O)c1ccc(=O)n(Cc2ccc(Cl)cc2)c1)c1ccccn1 | -33.2
Cc1cccc(NC(=O)Nc2ccc(Cl)c(Cl)c2)n1 | 9.38
O=C(COC(=O)c1cccnc1Nc1cccc(C(F)(F)F)c1)NC1CCS(=O)(=O)C1 (stereo not shown) | -16.1
COCCc1ncc(CN2CCCC(C(=O)Nc3cccc(-c4cccc(C)c4)c3)C2)cn1 (stereo not shown) | -56.6
Cc1nc2cc(C(=O)OCC(=O)Nc3cccc(Cl)c3)ccc2n1-c1ccccc1 | -13.6
Cc1cc(C)c2c(c1)c(C)cc1nnc(SCC(=O)c3cccs3)n12 | -2.98
COc1ccc(/C=C(/NC(=O)c2ccc(C)cc2)C(=O)NCc2ccncc2)cc1 | -66.2
Cc1cc(N2CCN(c3ccccn3)CC2)n2cc(-c3ccccc3)nc2n1 | -72.3
CCn1ncc(S(=O)(=O)N2CCN(c3cccc(OC)c3)CC2)c1C | 5.68
O=C(CSc1ccc2nnc(-c3cccnc3)n2n1)NCC1CCCO1 (stereo not shown) | -9.66
Cc1ccccc1OCC(O)CN1CCN(CCN2C(=O)c3cccc4cccc(c34)C2=O)CC1 (stereo not shown) | -74.2
Cc1cc(C(C)(C)C)n2nc(C)c(-c3ccccc3)c2n1 | 13.9
N#C/C(=C/c1ccncc1)c1nc2ccccc2s1 | 2.23
O=C(COc1ccc(Cl)cc1)NCCCNC(=O)c1ccncc1 | -36.1
CN1CCN(C(=O)/C(=C/c2ccccc2)c2ccccc2)CC1 | -54.8
COC(=O)c1cc(-c2ccccc2)n(CCN)c1C.Cl | -3.56
OC(CN1CCN(c2ccccc2F)CC1)c1ccc(F)cc1 (stereo not shown) | -19.3

SMILES | hERG current change (%, negative = inhibition) at 10uM [%]
CN(c1ccc(C(=O)NCc2ccc3c(c2)OCO3)cc1)S(=O)(=O)c1ccccc1 | -4.02
CN(C)c1ccc(S(=O)(=O)N2CCCCC2)cc1NC(=O)CCNC(=O)c1ccc(Cl)cc1 | -27.4
Cc1cc(C)c(OCCCCCNCCO)c(C)c1 | -5.77
O=C(CSc1nnc(-c2cccnc2)n1CCc1ccccc1)NCc1ccccc1 | -10.9
O=[N+]([O-])c1cccnc1N1CCC(c2cc(-c3cccc(C(F)(F)F)c3)n[nH]2)CC1 | -13.7
COc1cc(CCN2C(=O)c3cccc4cccc(c34)C2=O)c(S(=O)(=O)NCCO)cc1OC | -23.8
COc1ccc(C2c3ccc4ccccc4c3Oc3ncn(CCCO)c(=N)c32)cc1OC (stereo not shown) | -62.3
CCCOc1ccc(NC(=O)CC2C(=O)N(CC)C(=S)N2CCCN2CCN(Cc3ccccc3)CC2)cc1 (stereo not shown) | -50.5
CCCCOc1ccc(CSc2n[nH]c(C)n2)cc1 | -1.41
CCOc1ccccc1N1CCN(C(=O)c2ccccc2)CC1 | 11
CC1CCN(C(=O)c2ccc(CS(=O)(=O)Cc3ccccc3)cc2)CC1 | -33.6
CCSc1nsc(SCC)c1C(N)=O | 7.66
COc1ccc(N2CCN(C(=O)c3oc4ccccc4c3NC(=O)Cc3ccc(OC)c(OC)c3)CC2)cc1 | -28.7
Cc1ccc(NC(=O)Nc2cccc(Cl)c2)c(C(=O)O)c1 | 19.6
CC(C)Oc1ccc(C(CC(=O)NCCCN(C)C)c2ccc(F)cc2)cc1 (stereo not shown) | -57.1
Cc1sc2nc(CN3CCOCC3)nc(NS(=O)(=O)c3ccc4c(c3)OCCO4)c2c1C | 6.33
Cc1nc(N2CCN(S(=O)(=O)c3ccc(F)cc3)CC2)c2c(C)c(C)sc2n1 | -6.58
O=C(CNC(=O)c1ccccc1Cl)OC1CCOC1=O (stereo not shown) | 13.5
Cc1nc(CCNC(=O)Cc2ccc(F)cc2)cs1 | 18.9
O=C(Nc1cccc(Cl)c1)c1cc(S(=O)(=O)N2CCCCC2)c[nH]1 | -9.13
CC1CN(c2nc3ccccc3cc2-c2ccccc2)CC(C)O1 (stereo not shown) | -1.86
Nn1c(SCC(=O)Nc2ccc3c(c2)OCO3)nnc1C1CC1 | 7.91
